Laboratory results as given in the supplement of paper PMC7261846.
Where a name gives a salt, the structure may show the parent alone. ± gives the uncertainty stated by the source.

Tested on: Candida albicans SNY425 biofilm
Test: biofilm OD600 with compound plus antifungal (OD600 (absorbance)); higher = more biofilm remaining
[1] = assay detail: disruption of 24-h mature biofilm (compound + antifungal for a second 24 h)
[2] = assay detail: sustained inhibition (compound + antifungal during 90-min adherence and 24-h growth)

Compound: N[C@H](C(=O)O)[C@@H]1CC(Cl)=NO1 [Acivicin] + CC[C@H](C)C[C@H](C)CCCCCCCCC(=O)N[C@H]1C[C@@H](O)[C@@H](NCCN)NC(=O)[C@@H]2[C@@H](O)CCN2C(=O)[C@H]([C@H](O)CCN)NC(=O)[C@H]([C@H](O)[C@@H](O)c2ccc(O)cc2)NC(=O)[C@@H]2C[C@@H](O)CN2C(=O)[C@H]([C@@H](C)O)NC1=O [caspofungin] (first compound 4 µM)
- biofilm OD600 [1]: 0.296 ± 0.012
- biofilm OD600 [2]: 0.163 ± 0.0049

Compound: CC(C)C[C@H](NC(=O)[C@@H](O)[C@H](N)Cc1ccccc1)C(=O)O [Bestatin·HCl] + OC(Cn1cncn1)(Cn1cncn1)c1ccc(F)cc1F [fluconazole] (first compound 12.5 µM)
- biofilm OD600 [1]: 0.284 ± 0.013
- biofilm OD600 [2]: 0.163 ± 0.011

Compound: CC(C)C[C@@H](C=O)NC(=O)[C@H](CC(C)C)NC(=O)[C@H](CC(C)C)NC(=O)OCc1ccccc1 + C[C@@H]1[C@H](O)[C@@H](C)/C=C/C=C/C=C/C=C/C=C/C=C/C=C/[C@H](O[C@@H]2O[C@H](C)[C@@H](O)[C@H](N)[C@@H]2O)C[C@@H]2O[C@](O)(C[C@@H](O)C[C@@H](O)[C@H](O)CC[C@@H](O)C[C@@H](O)CC(=O)O[C@H]1C)C[C@H](O)[C@H]2C(=O)O [amphotericin B] (first compound 12.5 µM)
- biofilm OD600 [1]: 0.29 ± 0.0045
- biofilm OD600 [2]: 0.209 ± 0.017

Compound: N=C(N)Nc1ccc(C(=O)Oc2ccc3cc(C(=N)N)ccc3c2)cc1 [Nafamostat mesylate] + CC[C@H](C)C[C@H](C)CCCCCCCCC(=O)N[C@H]1C[C@@H](O)[C@@H](NCCN)NC(=O)[C@@H]2[C@@H](O)CCN2C(=O)[C@H]([C@H](O)CCN)NC(=O)[C@H]([C@H](O)[C@@H](O)c2ccc(O)cc2)NC(=O)[C@@H]2C[C@@H](O)CN2C(=O)[C@H]([C@@H](C)O)NC1=O [caspofungin] (first compound 12.5 µM)
- biofilm OD600 [1]: 0.25 ± 0.0081
- biofilm OD600 [2]: 0.162 ± 0.012

Compound: CC(C)C[C@H](NC(=O)[C@H]1O[C@@H]1C(=O)O)C(=O)NCCCCN=C(N)N + CC[C@H](C)C[C@H](C)CCCCCCCCC(=O)N[C@H]1C[C@@H](O)[C@@H](NCCN)NC(=O)[C@@H]2[C@@H](O)CCN2C(=O)[C@H]([C@H](O)CCN)NC(=O)[C@H]([C@H](O)[C@@H](O)c2ccc(O)cc2)NC(=O)[C@@H]2C[C@@H](O)CN2C(=O)[C@H]([C@@H](C)O)NC1=O [caspofungin] (first compound 12.5 µM)
- biofilm OD600 [1]: 0.261 ± 0.01
- biofilm OD600 [2]: 0.18 ± 0.008

Compound: CC(C)(C)NC(=O)[C@@H]1CN(Cc2cccnc2)CCN1C[C@@H](O)C[C@@H](Cc1ccccc1)C(=O)N[C@H]1c2ccccc2C[C@H]1O [indinavir] + C[C@@H]1[C@H](O)[C@@H](C)/C=C/C=C/C=C/C=C/C=C/C=C/C=C/[C@H](O[C@@H]2O[C@H](C)[C@@H](O)[C@H](N)[C@@H]2O)C[C@@H]2O[C@](O)(C[C@@H](O)C[C@@H](O)[C@H](O)CC[C@@H](O)C[C@@H](O)CC(=O)O[C@H]1C)C[C@H](O)[C@H]2C(=O)O [amphotericin B] (first compound 12.5 µM)
- biofilm OD600 [1]: 0.283 ± 0.0099
- biofilm OD600 [2]: 0.228 ± 0.0076

Compound: C[C@H](NC(=O)[C@@H]1CCCN1C(=O)[C@@H]1CCCN1C(=O)[C@@H](O)[C@H](N)Cc1ccccc1)C(N)=O [Apstatin] + C[C@@H]1[C@H](O)[C@@H](C)/C=C/C=C/C=C/C=C/C=C/C=C/C=C/[C@H](O[C@@H]2O[C@H](C)[C@@H](O)[C@H](N)[C@@H]2O)C[C@@H]2O[C@](O)(C[C@@H](O)C[C@@H](O)[C@H](O)CC[C@@H](O)C[C@@H](O)CC(=O)O[C@H]1C)C[C@H](O)[C@H]2C(=O)O [amphotericin B] (first compound 12.5 µM)
- biofilm OD600 [1]: 0.294 ± 0.0093
- biofilm OD600 [2]: 0.193 ± 0.0078

Compound: CNC(=O)[C@H](Cc1c[nH]c2ccccc12)NC(=O)[C@@H](CC(=O)NO)CC(C)C + C[C@@H]1[C@H](O)[C@@H](C)/C=C/C=C/C=C/C=C/C=C/C=C/C=C/[C@H](O[C@@H]2O[C@H](C)[C@@H](O)[C@H](N)[C@@H]2O)C[C@@H]2O[C@](O)(C[C@@H](O)C[C@@H](O)[C@H](O)CC[C@@H](O)C[C@@H](O)CC(=O)O[C@H]1C)C[C@H](O)[C@H]2C(=O)O [amphotericin B] (first compound 12.5 µM)
- biofilm OD600 [1]: 0.281 ± 0.01
- biofilm OD600 [2]: 0.194 ± 0.0098

Compound: COC(=O)C[C@H](NC(=O)[C@H](C)NC(=O)[C@@H](NC(=O)OCc1ccccc1)C(C)C)C(=O)CF + CC[C@H](C)C[C@H](C)CCCCCCCCC(=O)N[C@H]1C[C@@H](O)[C@@H](NCCN)NC(=O)[C@@H]2[C@@H](O)CCN2C(=O)[C@H]([C@H](O)CCN)NC(=O)[C@H]([C@H](O)[C@@H](O)c2ccc(O)cc2)NC(=O)[C@@H]2C[C@@H](O)CN2C(=O)[C@H]([C@@H](C)O)NC1=O [caspofungin] (first compound 12.5 µM)
- biofilm OD600 [1]: 0.296 ± 0.011
- biofilm OD600 [2]: 0.177 ± 0.0034

Compound: C[C@]1(Cn2ccnn2)[C@H](C(=O)O)N2C(=O)C[C@H]2S1(=O)=O [Tazobactam] + C[C@@H]1[C@H](O)[C@@H](C)/C=C/C=C/C=C/C=C/C=C/C=C/C=C/[C@H](O[C@@H]2O[C@H](C)[C@@H](O)[C@H](N)[C@@H]2O)C[C@@H]2O[C@](O)(C[C@@H](O)C[C@@H](O)[C@H](O)CC[C@@H](O)C[C@@H](O)CC(=O)O[C@H]1C)C[C@H](O)[C@H]2C(=O)O [amphotericin B] (first compound 12.5 µM)
- biofilm OD600 [1]: 0.308 ± 0.008
- biofilm OD600 [2]: 0.193 ± 0.0071

Compound: CCOC(=O)c1ccc(OC(=O)CCCCCNC(=N)N)cc1 [Gabexate mesylate] + OC(Cn1cncn1)(Cn1cncn1)c1ccc(F)cc1F [fluconazole] (first compound 12.5 µM)
- biofilm OD600 [1]: 0.267 ± 0.013
- biofilm OD600 [2]: 0.116 ± 0.0062

Compound: CC(NC(=O)C(Cc1ccccc1)NC(=O)OCc1ccccc1)C(=O)CF (stereo not drawn) + C[C@@H]1[C@H](O)[C@@H](C)/C=C/C=C/C=C/C=C/C=C/C=C/C=C/[C@H](O[C@@H]2O[C@H](C)[C@@H](O)[C@H](N)[C@@H]2O)C[C@@H]2O[C@](O)(C[C@@H](O)C[C@@H](O)[C@H](O)CC[C@@H](O)C[C@@H](O)CC(=O)O[C@H]1C)C[C@H](O)[C@H]2C(=O)O [amphotericin B] (first compound 12.5 µM)
- biofilm OD600 [1]: 0.307 ± 0.0094
- biofilm OD600 [2]: 0.185 ± 0.005

Compound: N=C(N)Nc1ccc(C(=O)Oc2ccc3cc(C(=N)N)ccc3c2)cc1 [Nafamostat mesylate] + OC(Cn1cncn1)(Cn1cncn1)c1ccc(F)cc1F [fluconazole] (first compound 12.5 µM)
- biofilm OD600 [1]: 0.262 ± 0.011
- biofilm OD600 [2]: 0.104 ± 0.0089

Compound: O=c1oc(Cl)c(Cl)c2ccccc12 [3,4-Dichloroisocoumarin] + CC[C@H](C)C[C@H](C)CCCCCCCCC(=O)N[C@H]1C[C@@H](O)[C@@H](NCCN)NC(=O)[C@@H]2[C@@H](O)CCN2C(=O)[C@H]([C@H](O)CCN)NC(=O)[C@H]([C@H](O)[C@@H](O)c2ccc(O)cc2)NC(=O)[C@@H]2C[C@@H](O)CN2C(=O)[C@H]([C@@H](C)O)NC1=O [caspofungin] (first compound 12.5 µM)
- biofilm OD600 [1]: 0.246 ± 0.014
- biofilm OD600 [2]: 0.21 ± 0.014

Compound: Cc1ccc(S(=O)(=O)N[C@@H](Cc2ccccc2)C(=O)CCl)cc1 + CC[C@H](C)C[C@H](C)CCCCCCCCC(=O)N[C@H]1C[C@@H](O)[C@@H](NCCN)NC(=O)[C@@H]2[C@@H](O)CCN2C(=O)[C@H]([C@H](O)CCN)NC(=O)[C@H]([C@H](O)[C@@H](O)c2ccc(O)cc2)NC(=O)[C@@H]2C[C@@H](O)CN2C(=O)[C@H]([C@@H](C)O)NC1=O [caspofungin] (first compound 4 µM)
- biofilm OD600 [1]: 0.251 ± 0.011
- biofilm OD600 [2]: 0.152 ± 0.013

Compound: CC(C)C[C@H](NC(=O)N[C@H](C(=O)N[C@@H](CCC(N)=O)C(=O)N[C@@H](C)C=O)[C@@H]1CCNC(=N)N1)C(=O)O [Elastatinal] + CC[C@H](C)C[C@H](C)CCCCCCCCC(=O)N[C@H]1C[C@@H](O)[C@@H](NCCN)NC(=O)[C@@H]2[C@@H](O)CCN2C(=O)[C@H]([C@H](O)CCN)NC(=O)[C@H]([C@H](O)[C@@H](O)c2ccc(O)cc2)NC(=O)[C@@H]2C[C@@H](O)CN2C(=O)[C@H]([C@@H](C)O)NC1=O [caspofungin] (first compound 12.5 µM)
- biofilm OD600 [1]: 0.263 ± 0.0069
- biofilm OD600 [2]: 0.189 ± 0.011

Compound: O=C[C@@H]1CCCN1C(=O)[C@@H]1CCCN1C(=O)OCc1ccccc1 [Z-Prolyl-prolinal] + C[C@@H]1[C@H](O)[C@@H](C)/C=C/C=C/C=C/C=C/C=C/C=C/C=C/[C@H](O[C@@H]2O[C@H](C)[C@@H](O)[C@H](N)[C@@H]2O)C[C@@H]2O[C@](O)(C[C@@H](O)C[C@@H](O)[C@H](O)CC[C@@H](O)C[C@@H](O)CC(=O)O[C@H]1C)C[C@H](O)[C@H]2C(=O)O [amphotericin B] (first compound 12.5 µM)
- biofilm OD600 [1]: 0.262 ± 0.013
- biofilm OD600 [2]: 0.156 ± 0.0083

Compound: COC(=O)N[C@H](C(=O)N[C@@H](Cc1ccccc1)[C@@H](O)CN(Cc1ccc(-c2ccccn2)cc1)NC(=O)[C@@H](NC(=O)OC)C(C)(C)C)C(C)(C)C [atazanavir] + CC[C@H](C)C[C@H](C)CCCCCCCCC(=O)N[C@H]1C[C@@H](O)[C@@H](NCCN)NC(=O)[C@@H]2[C@@H](O)CCN2C(=O)[C@H]([C@H](O)CCN)NC(=O)[C@H]([C@H](O)[C@@H](O)c2ccc(O)cc2)NC(=O)[C@@H]2C[C@@H](O)CN2C(=O)[C@H]([C@@H](C)O)NC1=O [caspofungin] (first compound 12.5 µM)
- biofilm OD600 [1]: 0.203 ± 0.0059
- biofilm OD600 [2]: 0.201 ± 0.013

Compound: COC(=O)N[C@H](C(=O)N[C@@H](Cc1ccccc1)[C@@H](O)CN(Cc1ccc(-c2ccccn2)cc1)NC(=O)[C@@H](NC(=O)OC)C(C)(C)C)C(C)(C)C [atazanavir] + OC(Cn1cncn1)(Cn1cncn1)c1ccc(F)cc1F [fluconazole] (first compound 12.5 µM)
- biofilm OD600 [1]: 0.267 ± 0.012
- biofilm OD600 [2]: 0.173 ± 0.0039
